# Calls of active or inactive are those of the source.
# Legend:
# [1] = E. coli DRC41 culture turbidity changes, primary screen, E. coli filamentation inducer project, strain DRC41, OD650, 48 h (AID 1152);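 further: E. coli MC1000 strain DRC41 lacking acrAB efflux pump and sulA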; settings: E. coli DRC41 (acrAB sulA), higher = more signal, called active from +8 up or from −8 down
# [2] = small-molecule binders of probe aLefty1, primary screen, biochemical, small-molecule microarray, 635/667 nm fluorescence (AID 1153); settings: higher = more signal;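 further: score merges spot fluorescence with signal-to-noise ratio from the scanned slide images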
# [3] = PSAC antagonists in infected red cells, primary screen, cell-based, P. falciparum Indochina, OD700, 1 h (AID 1154); settings: P. falciparum Indochina infected RBC osmotic lysis, higher = more signal, called active from +8 up or from −8 down
# [4] = PSAC antagonists in infected red cells, primary screen, cell-based, P. falciparum Indochina, OD700, 2 h (AID 1155);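 further: lysis reports solute entry through the parasite surface anion channel PSAC; channel blockers reduce lysis of infected cells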; settings: P. falciparum Indochina infected erythrocytes, osmotic lysis OD700; higher = more signal, called active from +8 up or from −8 down
# [5] = osmotic lysis modulators in infected erythrocytes, primary screen, PSAC antagonist project, cell-based, P. falciparum Indochina, OD700, 3 h (AID 1156); settings: higher = more signal, called active from +8 up or from −8 down
# [6] = PSAC antagonists in infected red cells, primary screen, cell-based, P. falciparum Indochina, OD700, 18 h (AID 1157); settings: P. falciparum Indochina infected erythrocytes, osmotic lysis OD700, 18 h; higher = more signal, called active from +8 up or from −8 down
# [7] = modulators of S6 phosphorylation in cells, primary screen, cell-based, A549, cytoblot, luminescence, serum-stimulated (AID 1158); settings: A549 phospho-S6 cytoblot, 5 h, higher = more signal;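 further: serum-stimulated A549 lung adenocarcinoma cells; signal is phosphorylated S6 detected by cytoblot immunostaining with HRP secondary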
# [8] = target: NADPH oxidase 2 (Homo sapiens) (UniProt P04839); assay: NOX2-dependent H2O2 signal modulators, primary screen, NOX inhibitor project, cell-based, HEK293-NOX2, PMA-stimulated, Amplex Red fluorescence (AID 1159); settings: 45 min, higher = more signal, called active from +8 up or from −8 down; further: test concentration not given here
# [9] = target: NADPH oxidase 4 (Homo sapiens) (UniProt Q9NPH5); assay: NOX4-dependent H2O2 signal modulators, primary screen, NOX inhibitor project, cell-based, HEK293-NOX4, tetracycline-induced, Amplex Red fluorescence (AID 1160); settings: 45 min, higher = more signal, called active from +8 up or from −8 down
# [10] = target: NADPH oxidase 5 (Homo sapiens) (UniProt Q96PH1); assay: NOX5-dependent H2O2 signal modulators, primary screen, NOX inhibitor project, cell-based, HEK293-NOX5, Amplex Red fluorescence (AID 1161); settings: HEK293-NOX5, ionomycin, 45 min, higher = more signal
# [11] = A549 cell viability effects, profiling panel, calcein-AM fluorescence, 48 h, basal (AID 1162); settings: higher = more signal; further: test concentration not given here
# [12] = adipocyte viability effects, profiling panel, cell-based, 3T3-L1 adipocytes, calcein-AM fluorescence, 48 h, basal (AID 1163); settings: 3T3-L1 adipocytes viability, higher = more signal; further: test concentration not given here
# [13] = HepG2 cell viability effects, profiling panel, calcein-AM fluorescence, 48 h, basal (AID 1164); settings: higher = more signal; further: test concentration not given here
# [14] = MM1S cell viability effects, profiling panel, calcein-AM fluorescence, 48 h, basal (AID 1165); settings: higher = more signal;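 further: viability of MM1S multiple myeloma cells under basal unstimulated conditions; test concentration not given here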
# [15] = basal RPMI8226 viability, no added stimulus, profiling panel, cell-based, calcein-AM fluorescence, 48 h, PK04 Diversity Set (AID 1166); settings: RPMI8226 myeloma viability, higher = more signal;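 further: cells grown under basal conditions without added stimulus; test concentration not given here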
# [16] = basal HepG2 mitochondrial membrane potential changes, profiling panel, cell-based, JC-1 fluorescence, 24 h, 100 nL compound (AID 1167); settings: higher = more signal; further: test concentration not given here
# [17] = basal 3T3-L1 adipocyte mitochondrial potential changes, profiling panel, cell-based, JC-1 fluorescence, 3T3-L1 adipocytes, 24 h, 100 nL compound (AID 1168); settings: JC-1 mitochondrial fluorescence, higher = more signal, called active from +8 up or from −8 down; further: test concentration not given here
# [18] = basal RPMI8226 mitochondrial membrane potential changes, profiling panel, cell-based, JC-1 fluorescence, 24 h, 100 nL compound (AID 1169); settings: RPMI8226 myeloma, JC-1 mitochondrial potential fluorescence, higher = more signal; further: test concentration not given here
# [19] = basal MM1S mitochondrial membrane potential changes, profiling panel, cell-based, JC-1 fluorescence, 24 h, 100 nL compound (AID 1170); settings: higher = more signal; further: test concentration not given here
# [20] = A549 lung cancer cell viability effects, profiling panel, resazurin fluorescence, 24 h, PK04 Diversity Set (AID 1171); settings: higher = more signal, called active from +8 up or from −8 down; further: test concentration not given here
# Sequence of NADPH oxidase 5 (Homo sapiens) (Q96PH1 whole entry, looked up): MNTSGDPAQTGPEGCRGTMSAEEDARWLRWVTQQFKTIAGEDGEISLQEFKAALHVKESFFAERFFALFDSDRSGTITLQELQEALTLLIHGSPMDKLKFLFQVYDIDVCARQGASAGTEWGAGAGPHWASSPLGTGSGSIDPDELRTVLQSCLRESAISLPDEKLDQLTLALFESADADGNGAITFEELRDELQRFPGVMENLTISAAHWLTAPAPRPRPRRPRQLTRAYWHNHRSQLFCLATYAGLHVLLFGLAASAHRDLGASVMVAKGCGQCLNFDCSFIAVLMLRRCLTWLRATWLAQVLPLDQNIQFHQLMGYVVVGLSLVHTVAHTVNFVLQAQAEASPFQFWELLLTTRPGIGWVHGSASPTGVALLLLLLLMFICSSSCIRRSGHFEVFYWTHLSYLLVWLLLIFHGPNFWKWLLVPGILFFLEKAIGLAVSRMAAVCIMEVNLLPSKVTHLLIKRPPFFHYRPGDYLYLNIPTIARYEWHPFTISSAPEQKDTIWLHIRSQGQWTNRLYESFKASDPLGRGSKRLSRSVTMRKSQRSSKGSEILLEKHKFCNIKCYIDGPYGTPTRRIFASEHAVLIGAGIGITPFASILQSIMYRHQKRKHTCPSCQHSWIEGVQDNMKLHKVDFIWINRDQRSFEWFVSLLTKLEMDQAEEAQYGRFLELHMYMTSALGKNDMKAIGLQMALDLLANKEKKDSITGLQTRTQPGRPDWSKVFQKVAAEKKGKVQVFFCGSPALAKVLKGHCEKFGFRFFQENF
# Sequence of NADPH oxidase 4 (Homo sapiens) (Q9NPH5 whole entry, looked up): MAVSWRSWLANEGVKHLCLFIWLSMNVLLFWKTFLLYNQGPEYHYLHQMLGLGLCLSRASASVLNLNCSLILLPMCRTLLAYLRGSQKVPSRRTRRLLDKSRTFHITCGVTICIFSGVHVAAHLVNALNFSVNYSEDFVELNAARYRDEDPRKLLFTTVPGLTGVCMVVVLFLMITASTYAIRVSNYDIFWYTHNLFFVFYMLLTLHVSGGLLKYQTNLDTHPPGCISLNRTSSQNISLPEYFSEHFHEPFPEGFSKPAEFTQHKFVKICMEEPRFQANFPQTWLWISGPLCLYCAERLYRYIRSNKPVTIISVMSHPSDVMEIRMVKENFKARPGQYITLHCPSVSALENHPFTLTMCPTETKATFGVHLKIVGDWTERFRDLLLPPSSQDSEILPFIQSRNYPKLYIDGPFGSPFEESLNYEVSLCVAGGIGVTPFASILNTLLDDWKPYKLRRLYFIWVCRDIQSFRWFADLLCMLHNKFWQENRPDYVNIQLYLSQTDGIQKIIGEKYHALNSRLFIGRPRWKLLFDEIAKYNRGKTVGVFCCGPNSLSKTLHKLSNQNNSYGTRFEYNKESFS
# Sequence of NADPH oxidase 2 (Homo sapiens) (P04839 whole entry, looked up): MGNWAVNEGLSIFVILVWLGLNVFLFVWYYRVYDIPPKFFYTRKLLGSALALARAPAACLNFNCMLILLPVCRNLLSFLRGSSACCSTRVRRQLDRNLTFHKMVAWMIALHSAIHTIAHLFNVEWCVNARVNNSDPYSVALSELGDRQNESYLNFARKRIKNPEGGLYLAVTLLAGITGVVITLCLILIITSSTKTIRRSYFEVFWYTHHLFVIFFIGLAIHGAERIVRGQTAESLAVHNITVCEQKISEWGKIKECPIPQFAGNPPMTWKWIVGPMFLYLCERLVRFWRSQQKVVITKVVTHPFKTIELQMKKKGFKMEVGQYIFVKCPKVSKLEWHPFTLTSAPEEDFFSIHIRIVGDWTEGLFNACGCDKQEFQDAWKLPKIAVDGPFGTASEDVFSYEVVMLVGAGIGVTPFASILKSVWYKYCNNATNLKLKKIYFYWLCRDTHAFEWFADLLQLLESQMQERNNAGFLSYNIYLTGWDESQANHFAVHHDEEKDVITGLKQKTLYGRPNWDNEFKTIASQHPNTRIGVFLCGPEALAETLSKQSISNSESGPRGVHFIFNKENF
Structure (SMILES),z-score [1],composite z-score [2],z-score [3],z-score [4],z-score [5],z-score [6],z-score [7],z-score [8],z-score [9],z-score [10],z-score [11],z-score [12],z-score [13],z-score [14],z-score [15],z-score [16],z-score [17],z-score [18],z-score [19],z-score [20]
O=C1C=CC(=O)[C@@H]2CC(COc3ccccc3)=C3[C@@H](CCc4ccccc4)OB(O)C[C@@H]3[C@H]12,-0.365 (inactive),0.0491,3.41 (inactive),-0.0365 (inactive),-0.0433 (inactive),0.0107 (inactive),0.0482,-0.511 (inactive),-3.32 (inactive),-5.88,-0.491,-1.23,-0.478,-3.22,-3.95,-3.77,-1.83 (inactive),-1.01,-2.46,-0.108 (inactive)
CC(C)N1CC=CC23O[C@@H]4C=CCOC(=O)[C@@H]4[C@H]2C(=O)N(CCO)[C@@H]3C1=O (stereo not given in full),0.759 (inactive),-0.0559,-0.0173 (inactive),0.257 (inactive),-0.288 (inactive),0.6 (inactive),0.121,0.603 (inactive),0.865 (inactive),0.913,-0.237,0.253,-0.166,1.07,-0.761,-0.38,0.0611 (inactive),0.223,-0.797,0.336 (inactive)
O=C1O[C@@H](c2ccccc2)[C@@H](c2ccccc2)N2[C@@H](c3ccc(OCCO)cc3)[C@]3(C(=O)Nc4ccc(C#CC5=CCCCC5)cc43)[C@@H](C(=O)O)[C@H]12,-0.584 (inactive),-0.0827,-3.36 (inactive),-1.76 (inactive),-10.6 (active),-0.957 (inactive),-0.106,1.67 (inactive),-1.08 (inactive),-0.216,1.09,0.771,-0.128,-3.21,-4.57,-4.12,-4.9 (inactive),-0.946,-1.42,0.872 (inactive)
COC(=O)[C@@]1(Cc2ccccc2)N=C(c2ccc(OCCCO)cc2)O[C@H]1c1ccccc1N=[N+]=[N-],0.388 (inactive),0.129,29.2 (active),24.1 (active),1.79 (inactive),5.76 (inactive),0.661,-2.01 (inactive),0.373 (inactive),-1.06,0.119,0.113,-2.06,-3.35,-4.04,1.12,-0.528 (inactive),-1.11,-0.896,-1.83 (inactive)
CC(C)CNC(=O)[C@@]1(c2ccc([N+](=O)[O-])cc2)CC(=O)N(CC23CC4CC(CC(C4)C2)C3)[C@@H]1c1ccc(CO)cc1,2.76 (inactive),0.227,2.75 (inactive),-0.14 (inactive),0.856 (inactive),-0.36 (inactive),0.802,-0.129 (inactive),-1.06 (inactive),0.965,-0.642,1.57,-0.715,-2.68,-3.66,0.0331,0.226 (inactive),-1,0.857,-2.47 (inactive)
COC(=O)c1c(CC[C@@H](CO)NC(=O)N[C@@H](Cc2ccccc2)Cn2cc(C3(O)CCCCC3)nn2)oc(C(C)=O)c1C(=O)OC,1.27 (inactive),0.101,2.27 (inactive),0.566 (inactive),0.999 (inactive),0.312 (inactive),1.93,-5.26 (inactive),-2.18 (inactive),-4.82,0.548,2.01,-0.889,0.513,-1.69,0.384,0.349 (inactive),-0.614,-0.403,0.215 (inactive)
COC(=O)C[C@@H]1C[C@H](C)[C@]2(O1)C(=O)N(Cc1ccccc1)c1ccc(NC(C)=O)cc12,0.442 (inactive),-0.193,1.66 (inactive),-0.0327 (inactive),0.962 (inactive),0.0822 (inactive),0.525,0.627 (inactive),-1.06 (inactive),2.27,-0.0958,0.663,-0.258,0.186,-0.804,-0.0913,-0.551 (inactive),-0.183,0.229,-0.982 (inactive)
[N-]=[N+]=NCc1ccccc1[C@H]1OC(c2ccc(OCCCO)cc2)=N[C@@]1(CCS(=O)(=O)c1ccccc1)C(=O)N1CCOCC1,-0.0978 (inactive),1.08,24.4 (active),9.51 (active),1.76 (inactive),0.885 (inactive),-0.362,1.24 (inactive),2.19 (inactive),1.98,1.91,0.831,1.01,-0.921,0.695,-1.05,0.455 (inactive),-0.507,-0.877,0.388 (inactive)
CC(C)(C)N1CC=CC23O[C@@H]4/C=C\CCCOC(=O)C4[C@H]2C(=O)N(CCO)[C@@H]3C1=O (stereo not given in full),0.583 (inactive),-0.552,0.806 (inactive),1.01 (inactive),0.17 (inactive),0.603 (inactive),-0.495,1.58 (inactive),0.0377 (inactive),2.17,-0.612,1.15,-0.664,0.889,-0.689,-0.388,-0.79 (inactive),-0.0669,1.11,-0.876 (inactive)
COc1ccc([Si](C)(C)[C@H]2[C@H](CCn3cc([C@H](O)c4ccccc4)nn3)O[C@@]3(C(=O)N(Cc4cccc(N5CCC5=O)c4)c4ccccc43)[C@@H]2C)cc1,2.02 (inactive),0.167,9.44 (active),0.475 (inactive),-0.272 (inactive),-0.87 (inactive),1.77,0.0292 (inactive),1.09 (inactive),2.04,0.692,1.3,1.57,0.739,-1.32,0.906,-0.336 (inactive),-1.15,-0.948,-0.323 (inactive)
CC(C)NC(=O)[C@@H]1c2ccccc2C(=O)N(Cc2ccccc2Cl)[C@H]1c1ccc(CO)cc1,1.09 (inactive),0.509,2.67 (inactive),1.05 (inactive),0.796 (inactive),0.183 (inactive),-0.469,-0.444 (inactive),0.715 (inactive),0.376,1.97,0.84,1.23,0.0027,0.665,2.42,-0.466 (inactive),-0.195,-0.615,1.46 (inactive)
[N-]=[N+]=NCc1ccccc1C[C@@]1(C(=O)N2CCOCC2)N=C(c2ccc(OCCCO)cc2)O[C@@H]1c1ccccc1CN=[N+]=[N-],0.562 (inactive),0.429,28.2 (active),21.5 (active),3.05 (inactive),5.86 (inactive),0.0883,-1 (inactive),1.26 (inactive),1.08,0.052,-0.19,1.29,-0.757,-2.91,0.883,0.612 (inactive),-0.997,-1.15,-1.46 (inactive)
CCC(CC)C(O)C1C=CC2C(=O)N(c3ccccc3)C(=O)C2N1Nc1ccc(C#N)cc1 (stereo not given),-0.35 (inactive),0.675,15.4 (active),2.91 (inactive),3.47 (inactive),1.51 (inactive),-1.11,-1.49 (inactive),-3.45 (inactive),-3.2,0.313,-0.534,-0.136,0.436,-0.452,-1.03,-1.29 (inactive),-0.659,-0.0284,0.158 (inactive)
C=C(CCCC)/C(=C/C[C@H](OC(C)=O)c1ccc(CO)o1)c1cnc2ccccc2c1,-0.134 (inactive),0.0557,5.4 (inactive),0.452 (inactive),0.435 (inactive),0.136 (inactive),0.307,-0.719 (inactive),-0.447 (inactive),-0.582,0.0278,-0.229,0.311,-2.01,-0.889,-1.04,-0.779 (inactive),-0.143,-0.238,0.398 (inactive)
CCOc1cc(C(O)C2C=CC3C(=O)N(c4ccccc4)C(=O)C3N2Nc2ccc([N+](=O)[O-])cc2)ccc1O (stereo not given),-1.48 (inactive),-0.0011,14.3 (active),1.52 (inactive),0.839 (inactive),0.557 (inactive),-0.77,-3.36 (inactive),-4.89 (inactive),-4.11,-0.499,-0.742,-0.527,0.162,-0.223,-2.36,-2.03 (inactive),-0.459,-0.908,-0.373 (inactive)
COc1ccc(CCNC(=O)[C@@]2(c3ccc([N+](=O)[O-])cc3)CC(=O)N(CC34CC5CC(CC(C5)C3)C4)[C@@H]2c2ccc(CO)cc2)cc1,0.0305 (inactive),0.155,4.6 (inactive),0.522 (inactive),3.14 (inactive),-0.24 (inactive),2,-0.956 (inactive),-4.54 (inactive),-3.97,-2.36,0.369,-1.88,-2.98,-4.23,1.23,-0.626 (inactive),-0.857,-0.452,-2.29 (inactive)
CC(C)c1ccc(NN2C(C(O)c3ccc(N(C)C)cc3)C=CC3C(=O)N(c4ccccc4)C(=O)C32)cc1 (stereo not given),-0.448 (inactive),0.544,1.72 (inactive),1.05 (inactive),0.655 (inactive),1.32 (inactive),-0.183,-1.14 (inactive),-0.983 (inactive),-2.39,1.1,-1.62,0.974,-0.36,-0.368,-0.337,-1.22 (inactive),0.149,-0.811,-0.0686 (inactive)
COC(=O)C(CC#Cc1ccc2c(c1)[C@]1(C(=O)N2)[C@H](c2ccc(OCCO)cc2)N2[C@H](c3ccccc3)[C@H](c3ccccc3)OC(=O)[C@H]2[C@@H]1C(=O)NC[C@H](O)c1ccccc1)C(=O)OC,1.57 (inactive),0.0903,2.5 (inactive),1.14 (inactive),0.829 (inactive),0.664 (inactive),0.219,2.1 (inactive),1.2 (inactive),0.489,0.876,1.04,1.31,-1.67,-1.2,-1.13,0.833 (inactive),-1.29,-1.35,0.795 (inactive)

# Reference: PubChem BioAssay
